In ChEMBL document CHEMBL3988442, “University of Dundee, Small-Polar-MMV Screening Library” (2021):
For some of these results: Entries with a potency or affinity are not part of this list.

How the values were obtained:
Set-up in all cases: scale not given: direction of the effect not stated beside the values
[1] = target: Protein translocase subunit SecA (Escherichia coli (strain K12)) (UniProt P10408); assay: Assay to Identify E. coli SecA ATPase Inhibitors; type: functional; conditions: 30 µM
[2] = target: T1, Ubiquitin-activating enzyme e1, putative (Leishmania donovani (strain BPK282A1)) (UniProt E9BSI1); assay: Leishmania donovani Ubiquitin Activating Enzyme (LdE1); type: functional; conditions: 30 µM
T1 sequence (whole entry): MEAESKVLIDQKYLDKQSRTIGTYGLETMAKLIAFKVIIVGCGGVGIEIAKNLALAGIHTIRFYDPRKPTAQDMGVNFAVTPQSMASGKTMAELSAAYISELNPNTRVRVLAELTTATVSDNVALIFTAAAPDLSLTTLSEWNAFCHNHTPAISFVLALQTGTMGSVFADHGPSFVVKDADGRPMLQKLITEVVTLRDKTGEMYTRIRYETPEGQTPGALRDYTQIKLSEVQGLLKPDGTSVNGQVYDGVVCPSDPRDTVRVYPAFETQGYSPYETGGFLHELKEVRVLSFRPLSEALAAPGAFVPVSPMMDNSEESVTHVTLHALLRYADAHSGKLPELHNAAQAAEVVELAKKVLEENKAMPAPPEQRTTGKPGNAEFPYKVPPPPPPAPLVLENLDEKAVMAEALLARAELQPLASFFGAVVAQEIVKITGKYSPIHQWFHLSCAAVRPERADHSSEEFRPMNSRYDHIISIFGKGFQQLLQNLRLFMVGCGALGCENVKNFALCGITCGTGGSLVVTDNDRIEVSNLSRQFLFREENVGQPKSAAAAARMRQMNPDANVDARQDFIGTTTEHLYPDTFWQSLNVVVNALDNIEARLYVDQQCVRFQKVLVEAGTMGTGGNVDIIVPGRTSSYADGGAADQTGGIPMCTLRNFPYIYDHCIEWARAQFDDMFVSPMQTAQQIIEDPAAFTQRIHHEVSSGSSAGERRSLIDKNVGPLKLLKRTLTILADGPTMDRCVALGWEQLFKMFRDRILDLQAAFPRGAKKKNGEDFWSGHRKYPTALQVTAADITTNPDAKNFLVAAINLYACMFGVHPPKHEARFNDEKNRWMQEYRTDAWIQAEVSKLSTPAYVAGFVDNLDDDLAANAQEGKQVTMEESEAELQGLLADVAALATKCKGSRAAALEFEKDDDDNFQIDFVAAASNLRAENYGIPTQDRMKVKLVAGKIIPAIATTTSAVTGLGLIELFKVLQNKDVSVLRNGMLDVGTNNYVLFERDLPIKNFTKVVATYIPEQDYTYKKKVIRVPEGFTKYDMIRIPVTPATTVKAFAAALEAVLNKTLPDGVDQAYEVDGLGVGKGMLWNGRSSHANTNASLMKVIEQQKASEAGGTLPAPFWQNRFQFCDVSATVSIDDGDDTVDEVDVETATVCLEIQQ

[3] = target: AMP-activated protein kinase, AMPK (Homo sapiens) (UniProt P54646+O43741+P54619+Q9UGJ0+Q9Y478+Q13131+Q9UGI9); assay: AMP-dependent Kinase enzyme assay. An in vitro enzyme assay that detects ADP turnover that is directly proportional to AMPK activity. This uses naive AMPK that is activated during the assay with MK-8722; type: functional; conditions: 30 µM
[4] = target: Sialic acid-binding Ig-like lectin 9 (Homo sapiens) (UniProt Q9Y336); assay: Hs-Siglec9 ALPHAscreen SOP 20170721; conditions: 10 µM
Trypanosoma cruzi = assay: Trypanosoma cruzi phosphomannomutase and mannose-1-phosphate guanylyltransferase assay; type: functional; conditions: 10 µM
[5] = target: T2, Arginase-2, mitochondrial (Homo sapiens) (UniProt P78540); assay: in vitro enzyme assay to detect the production of urea directly proportional to the activity of Arginase II; type: functional; conditions: 33.3 µM; note: in the data most compounds retested in dose-response had high values
T2 sequence (whole entry): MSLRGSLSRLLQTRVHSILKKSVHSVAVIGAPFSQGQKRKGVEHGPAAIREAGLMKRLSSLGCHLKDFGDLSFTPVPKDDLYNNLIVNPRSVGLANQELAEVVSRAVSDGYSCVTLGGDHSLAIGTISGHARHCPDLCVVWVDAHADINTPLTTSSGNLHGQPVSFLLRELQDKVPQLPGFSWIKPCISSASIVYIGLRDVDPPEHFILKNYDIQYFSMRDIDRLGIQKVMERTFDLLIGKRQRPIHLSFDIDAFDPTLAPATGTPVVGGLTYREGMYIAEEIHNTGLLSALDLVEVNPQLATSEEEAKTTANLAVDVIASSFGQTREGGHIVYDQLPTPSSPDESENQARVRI

[6] = target: T3, Proteasome subunit beta (Trypanosoma cruzi) (UniProt O96673); assay: Trypanosoma cruzi proteasome chymotrypsin-like activity (TcProtChymo) assay.; note: in the data most compounds retested in dose-response had high values; type: functional; conditions: 9.37 µM
T3 sequence (whole entry): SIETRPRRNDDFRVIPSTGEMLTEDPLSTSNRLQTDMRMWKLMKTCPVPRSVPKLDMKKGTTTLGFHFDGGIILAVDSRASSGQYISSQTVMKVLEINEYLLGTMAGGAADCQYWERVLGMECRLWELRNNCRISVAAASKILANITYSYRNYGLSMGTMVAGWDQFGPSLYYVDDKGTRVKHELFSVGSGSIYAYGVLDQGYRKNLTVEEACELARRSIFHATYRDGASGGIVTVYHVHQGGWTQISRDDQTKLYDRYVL

Homo sapiens = species on record: Homo sapiens; assay: To identify inhibition of the IFN signalling (Jak-Stat) pathway via expression of an eGFP reporter gene under the control of an IFN-stimulated response element (ISRE) containing MxA promoter.; type: functional; conditions: 30 µM
[7] = target: T4, Tyrosyl-tRNA synthetase, putative (Trypanosoma cruzi (strain CL Brener)) (UniProt Q4DSP6); assay: Trypanosoma cruzi tyrosyl tRNA synthetase (TcYRS) _High Tyrosine SOP; type: functional; conditions: 30 µM; note: in the data most compounds retested in dose-response had high values
T4 sequence (whole entry): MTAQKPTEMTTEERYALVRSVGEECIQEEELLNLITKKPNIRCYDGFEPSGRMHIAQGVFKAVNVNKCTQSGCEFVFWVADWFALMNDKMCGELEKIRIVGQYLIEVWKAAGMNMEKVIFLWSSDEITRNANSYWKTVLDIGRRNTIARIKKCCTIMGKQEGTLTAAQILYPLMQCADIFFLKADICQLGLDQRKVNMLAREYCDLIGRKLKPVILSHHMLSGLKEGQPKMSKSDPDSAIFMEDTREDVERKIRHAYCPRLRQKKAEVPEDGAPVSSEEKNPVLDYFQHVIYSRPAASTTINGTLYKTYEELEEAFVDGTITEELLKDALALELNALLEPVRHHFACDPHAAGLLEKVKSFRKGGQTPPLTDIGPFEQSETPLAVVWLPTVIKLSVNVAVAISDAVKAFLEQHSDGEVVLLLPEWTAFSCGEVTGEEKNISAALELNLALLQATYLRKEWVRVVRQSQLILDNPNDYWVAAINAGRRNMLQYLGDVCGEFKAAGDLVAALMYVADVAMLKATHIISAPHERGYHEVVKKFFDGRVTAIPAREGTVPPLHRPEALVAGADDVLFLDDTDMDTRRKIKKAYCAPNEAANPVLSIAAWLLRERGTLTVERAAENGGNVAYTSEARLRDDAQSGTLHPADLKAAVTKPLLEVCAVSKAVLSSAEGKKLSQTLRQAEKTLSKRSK

[8] = target: T4, Tyrosyl-tRNA synthetase, putative (Trypanosoma cruzi (strain CL Brener)); assay: Trypanosoma cruzi tyrosyl tRNA synthetase (TcYRS) SOP; type: functional; conditions: 30 µM
[9] = target: Chromo domain-containing protein 1 (Saccharomyces cerevisiae (strain ATCC 204508 / S288c) (Baker's yeast)) (UniProt P32657); assay: ScCHD-1 Enzyme Inhibition Assay; type: functional; conditions: 30 µM; note: in the data most compounds retested in dose-response had high values
Chromo domain-containing protein 1 (Saccharomyces cerevisiae (strain ATCC 204508 / S288c) (Baker's yeast)), sequence (P32657 whole entry, the tested form may be a part): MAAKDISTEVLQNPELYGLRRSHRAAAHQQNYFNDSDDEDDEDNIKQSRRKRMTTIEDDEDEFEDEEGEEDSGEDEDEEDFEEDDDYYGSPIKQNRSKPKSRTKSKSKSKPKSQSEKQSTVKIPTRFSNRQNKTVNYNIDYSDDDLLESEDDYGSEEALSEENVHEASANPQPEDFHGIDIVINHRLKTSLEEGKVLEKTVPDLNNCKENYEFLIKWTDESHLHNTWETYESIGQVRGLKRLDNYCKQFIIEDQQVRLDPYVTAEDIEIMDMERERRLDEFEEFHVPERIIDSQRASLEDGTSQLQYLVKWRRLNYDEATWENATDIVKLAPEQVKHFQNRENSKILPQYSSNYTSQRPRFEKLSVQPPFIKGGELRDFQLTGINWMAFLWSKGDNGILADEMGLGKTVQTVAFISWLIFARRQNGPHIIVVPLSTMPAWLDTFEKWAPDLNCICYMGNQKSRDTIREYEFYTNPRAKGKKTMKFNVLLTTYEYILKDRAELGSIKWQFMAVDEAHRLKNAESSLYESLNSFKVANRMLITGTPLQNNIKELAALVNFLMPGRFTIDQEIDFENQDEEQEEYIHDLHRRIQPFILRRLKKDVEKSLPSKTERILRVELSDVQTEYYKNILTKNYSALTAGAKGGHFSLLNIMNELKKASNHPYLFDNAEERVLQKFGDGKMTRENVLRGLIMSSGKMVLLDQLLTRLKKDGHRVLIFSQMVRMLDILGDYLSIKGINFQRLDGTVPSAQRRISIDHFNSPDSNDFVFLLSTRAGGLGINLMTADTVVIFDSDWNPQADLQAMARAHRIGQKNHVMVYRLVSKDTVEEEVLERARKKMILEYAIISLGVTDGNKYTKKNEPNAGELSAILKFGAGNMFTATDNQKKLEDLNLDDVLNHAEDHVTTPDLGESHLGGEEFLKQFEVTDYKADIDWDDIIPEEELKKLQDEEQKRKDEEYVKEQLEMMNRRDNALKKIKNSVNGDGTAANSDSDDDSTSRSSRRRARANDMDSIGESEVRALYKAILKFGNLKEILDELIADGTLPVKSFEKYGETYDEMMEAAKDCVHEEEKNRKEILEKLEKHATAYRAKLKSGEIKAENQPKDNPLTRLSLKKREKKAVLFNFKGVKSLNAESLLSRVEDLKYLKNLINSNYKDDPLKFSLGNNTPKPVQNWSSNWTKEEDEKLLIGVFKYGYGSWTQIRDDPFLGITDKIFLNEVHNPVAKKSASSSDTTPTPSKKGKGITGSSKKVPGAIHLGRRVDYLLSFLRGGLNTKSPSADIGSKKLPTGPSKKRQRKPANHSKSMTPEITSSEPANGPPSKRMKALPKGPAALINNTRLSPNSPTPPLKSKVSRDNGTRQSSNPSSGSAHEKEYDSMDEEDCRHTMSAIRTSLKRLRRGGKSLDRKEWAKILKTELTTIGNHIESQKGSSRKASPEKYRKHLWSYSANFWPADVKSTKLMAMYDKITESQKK

Protein translocase subunit SecA (Escherichia coli (strain K12)), sequence (P10408 whole entry): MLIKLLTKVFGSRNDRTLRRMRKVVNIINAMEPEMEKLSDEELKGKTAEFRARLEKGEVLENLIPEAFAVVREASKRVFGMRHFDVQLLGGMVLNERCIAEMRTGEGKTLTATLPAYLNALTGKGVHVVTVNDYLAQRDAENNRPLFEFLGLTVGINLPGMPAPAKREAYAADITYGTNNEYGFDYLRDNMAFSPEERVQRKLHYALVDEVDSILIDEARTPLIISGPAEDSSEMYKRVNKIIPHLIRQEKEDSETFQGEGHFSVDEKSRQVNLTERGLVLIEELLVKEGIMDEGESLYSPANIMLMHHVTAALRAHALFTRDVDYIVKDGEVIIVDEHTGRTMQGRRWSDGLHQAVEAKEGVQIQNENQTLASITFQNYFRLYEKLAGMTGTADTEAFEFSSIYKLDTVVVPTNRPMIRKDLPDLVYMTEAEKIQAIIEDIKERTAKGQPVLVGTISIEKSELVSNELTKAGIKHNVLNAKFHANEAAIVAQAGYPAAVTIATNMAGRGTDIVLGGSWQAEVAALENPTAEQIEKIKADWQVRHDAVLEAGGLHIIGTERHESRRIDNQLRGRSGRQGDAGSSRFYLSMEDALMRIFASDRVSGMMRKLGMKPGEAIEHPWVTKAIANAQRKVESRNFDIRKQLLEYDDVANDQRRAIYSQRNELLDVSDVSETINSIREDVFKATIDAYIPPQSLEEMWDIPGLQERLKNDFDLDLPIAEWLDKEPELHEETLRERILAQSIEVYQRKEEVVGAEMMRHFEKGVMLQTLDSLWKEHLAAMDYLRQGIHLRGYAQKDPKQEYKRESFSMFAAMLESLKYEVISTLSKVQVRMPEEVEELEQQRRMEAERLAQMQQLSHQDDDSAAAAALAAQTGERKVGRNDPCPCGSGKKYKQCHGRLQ
Sialic acid-binding Ig-like lectin 9 (Homo sapiens), sequence (Q9Y336 whole entry): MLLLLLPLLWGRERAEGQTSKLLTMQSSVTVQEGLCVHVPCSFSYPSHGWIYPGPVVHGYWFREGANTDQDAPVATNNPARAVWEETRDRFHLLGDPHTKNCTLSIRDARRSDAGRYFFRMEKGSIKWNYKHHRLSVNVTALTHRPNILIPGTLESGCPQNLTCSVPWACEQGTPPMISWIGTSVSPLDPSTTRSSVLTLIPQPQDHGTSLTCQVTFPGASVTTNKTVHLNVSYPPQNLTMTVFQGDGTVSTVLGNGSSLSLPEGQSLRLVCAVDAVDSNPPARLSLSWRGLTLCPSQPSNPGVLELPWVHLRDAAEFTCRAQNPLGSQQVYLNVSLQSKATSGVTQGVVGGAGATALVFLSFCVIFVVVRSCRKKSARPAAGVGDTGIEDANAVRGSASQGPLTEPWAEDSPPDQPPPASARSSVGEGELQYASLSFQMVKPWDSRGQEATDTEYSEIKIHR

Compound	Percent Effect [1] [%]	Percent Effect [2] [%]	Percent Effect [3] [%]	Percent Effect [4] [%]	Percent Effect (Trypanosoma cruzi) [%]	Percent Effect [5] [%]	Percent Effect [6] [%]	Percent Effect (Homo sapiens) [%]	Percent Effect [7] [%]	Percent Effect [8] [%]	Percent Effect [9] [%]
CCCn1nc(C)c(CNC(=O)C2COc3c(cccc3OC)C2)c1C (configuration not stated)	-3.57	2.74	-2.55	6.74	1.19	-5.59	15.5	10.2	6.25	16.1	-3.25
CC(C)c1nc(C2CCCN(C(=O)Cc3cccnc3)C2)no1 (configuration not stated)	-0.76	16.2	-13.3	-2.67	-10.3	-1.6	2.16	25.4	5.42	6.17	-2.89
Cc1ccc(C(CNCc2ccncc2)N2CCOCC2)s1 (configuration not stated)	-9.26	-2.7	-3.34	21.5	-2.73	1.67	17.8	18.3	1.98	-1.22	-7.13
Cc1cc(N2CCCC2c2cnccn2)ncn1 (configuration not stated)	-2.62	6.76	8.11	0.00484	-2.37	0.696	7.02	5.1	8.6	14.3	-2.99
CC(C)(C)CC(=O)N1CC[C@@H]2[C@H](CC1)N(S(C)(=O)=O)CCS2(=O)=O	-2.22	16.2	-9.04	3.69	5.27	15	9.89	8.9	8.91	20.7	-8.05
O=C(C1=CCCC1)N1CCO[C@H]2[C@@H](OCC3CC3)CC[C@@H]21	-3.62	18.7	-4.28	-6.26	2.51	-51.1	18.3	-0.0365	5.21	22.5	-7.27
Cc1ccccc1C(=O)NCc1ccc(N2CCNC(=O)C2)c(F)c1	-3.15	8.11	-2.71	4.68	0.579	-2.86	8.97	-16.3	4.76	12.2	-2.41
Cc1nc(CN2CCN(C(=O)c3ccn(C)c(=O)c3)CC2)cs1	-3.89	19	-4.58	-0.681	2.15	-4.52	15.9	10.6	9.38	15.2	-25.7
CCN1CCN(Cc2coc(-c3cccc(F)c3)n2)CC1	-2.72	18.2	-12.3	-3.56	5.06	-0.356	16.6	-3.8	9.71	12.2	-12
O=C(NCCNc1ncccn1)N1CCSCC1	-0.808	13.5	-7.4	9.38	3.87	-5.21	7.39	11.3	5.42	16.1	-9.99
CCn1nc(C)c(CCn2ccnc2-c2cc3n(n2)CCCNC3)c1C	-3.39	2.67	0.691	0.912	-3.02	4.17	8.2	12.4	2.73	8.64	-6.3
Cc1ncnc2c1CCN(c1cc(C(F)(F)F)ncn1)CC2	-2.66	13.3	-0.456	-3.31	-3.09	-58.2	13.7	4.55	0	2.5	-7.43
CN(C)c1ccc(CNC(=O)c2ccc(Cl)cc2F)cc1	-6.46	21.1	-2.58	2.05	1.46	-4.73	13.7	11.1	4.25	20.8	-6.29
Cc1nnc(C(C)NCC2(c3ccc(Cl)cc3)CCCC2)o1 (configuration not stated)	-2.66	-8.11	-5.55	5.04	-1.74	-4.76	7.07	19.5	0.529	-4.88	0.504
Cc1nc([C@@H]2C[C@@H]3CCN(C(=O)c4occc4C)C[C@H]3O2)no1	-6.42	0	6.51	3.94	-1.74	-52.1	4.1	7.9	-1.04	-5	-4.87
CC(C)OCCOCc1cccc(NC(=O)NCc2ccccn2)c1	-5.4	10.4	0.256	12	6.79	-24.8	19.3	-1.08	2.15	8.64	-6.3
CC(C)OCc1ncn2c1CN(Cc1cccs1)CCC2	-1.74	-2.7	-26.4	0.954	-2.25	-2.23	9.04	12.4	-2.16	2.56	-2.17
